# In PubChem BioAssay:
# Active and inactive are the calls of the source.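 Rule for the calls, unless noted: active = inhibition above 20% together with a positive visual image hit; inconclusive = visual image hit but inhibition not above 20%; inactive = no visual image hit.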
# Key:
# [1] = inhibitors of TNFa-induced NFkB p65 translocation, primary screen, imaging, HUVEC, MLSMR starter and 10KST1 sets (AID 438); settings: HUVEC TNFa-induced p65 nuclear translocation; cell count: measured here: nuclei count (cytotoxicity indicator), at 2.08 µM; inhibition: at 2 µM, stronger effect = higher value, 0% TNFa-plus-vehicle, 100% no-TNFa wells;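 note: compound added about 3h40 before a 20 min TNFalpha stimulation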;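 for inhibition: signal is the nuclear over cytoplasmic p65 intensity ratio per well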
# [2] = inhibitors of mutant huntingtin aggregation, primary screen, imaging, exon1htt(103Q)mCFP cells, high-content imaging (AID 483;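 active = visual image review flags a hit and inhibition of aggregation exceeds 20%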;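 note: compound exposure lasted 3 days before fixation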;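 for nuclei count: percent of the per-plate median nuclei count of sample wells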); settings: exon1htt(103Q)mCFP cell line, aggregate imaging, at 2 µM; inhibition of aggregation: stronger effect = higher value; nuclei count: measured here: cell count, toxicity
# [3] = inhibitors of E-selectin induction by TNFa, primary screen, imaging, HUVEC, immunofluorescence, MLSMR starter and 10KST1 sets (AID 487;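 active = visually confirmed hit in the image check and inhibition above 20%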;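 for inhibition: signal is fraction of cell area covered by stained E-selectin grains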;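 for nuclei count: 100% = median nuclei count of all wells on the same plate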); settings: HUVEC TNFalpha-induced E-selectin immunofluorescence imaging, at 2 µM; inhibition: stronger effect = higher value; nuclei count: measured here: cell number, toxicity
# [4] = target: Voltage-gated potassium channel subunit beta-2 (Rattus norvegicus) (UniProt P62483); assay: KvBeta enzyme negative modulators, primary screen, biochemical, NADPH fluorescence (AID 622;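 active = fluorescence slope higher than the sample average by over 3 SD, cut at about -0.22 in these data, passing the limit was not always enough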;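 note: slope of raw intensity against log time taken from 70 to 1610 s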); settings: recombinant KvBeta, 4-cyanobenzaldehyde reduction, at 10 µM, stronger effect = higher value
# [5] = target: Voltage-gated potassium channel subunit beta-2 (Rattus norvegicus) (UniProt P62483); assay: KvBeta positive modulators, primary screen, biochemical, NADPH fluorescence (AID 623;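 active = NADPH fluorescence slope more negative than the mean of all samples by about 3 SD, 99.7% confidence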;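 note: fluorescence intensity change per second fitted from 20 to 320 s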); settings: Recombinant KvBeta, NADPH fluorescence decrease slope, 10 min; at 10 µM; stronger effect = lower value
# [6] = target: Alpha-2C adrenergic receptor (Homo sapiens) (UniProt P18825); assay: modulators of alpha2C/GIRK thallium flux, primary screen, cell-based, HEK293 alpha2C/GIRK1/2 (AID 624;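 active = fluorescence slope after compound addition differing from the mean of all screened samples at 99.7% confidence, in either direction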;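 note: slope of fluorescence ratio to pre-addition baseline per second over 15 to 24 s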); settings: thallium flux BTC fluorescence, at 10 µM, actives lie on both sides
# [7] = inhibitors of Sendai virus-induced IRF3 signaling, primary screen, TLR/RLR signaling modifier project, cell-based, Sendai virus stimulus, luciferase, 10K MLSCN set (AID 602276;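 active = inhibition at or above 50% at 10 µM; inactive = inhibition below 50%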;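 note: firefly luciferase from ISG56 promoter only with Renilla not read in this screen; 0% = Sendai virus plus DMSO and 100% = medium plus DMSO without virus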); settings: HEK293 RL24 IRF3 luciferase reporter, at 10 µM, stronger effect = higher value
# [8] = inhibitors of poly I:C-induced TLR3 signaling, primary screen, cell-based, poly I:C stimulus, luciferase, 10K MLSCN set (AID 602277;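 active = inhibition of the reporter signal at or above 50%; inactive = inhibition below 50%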); settings: HEK293-TLR3 RL24 IRF3 luciferase reporter, at 10 µM, stronger effect = higher value
# Sequence of Alpha-2C adrenergic receptor (Homo sapiens) (P18825 whole entry, looked up): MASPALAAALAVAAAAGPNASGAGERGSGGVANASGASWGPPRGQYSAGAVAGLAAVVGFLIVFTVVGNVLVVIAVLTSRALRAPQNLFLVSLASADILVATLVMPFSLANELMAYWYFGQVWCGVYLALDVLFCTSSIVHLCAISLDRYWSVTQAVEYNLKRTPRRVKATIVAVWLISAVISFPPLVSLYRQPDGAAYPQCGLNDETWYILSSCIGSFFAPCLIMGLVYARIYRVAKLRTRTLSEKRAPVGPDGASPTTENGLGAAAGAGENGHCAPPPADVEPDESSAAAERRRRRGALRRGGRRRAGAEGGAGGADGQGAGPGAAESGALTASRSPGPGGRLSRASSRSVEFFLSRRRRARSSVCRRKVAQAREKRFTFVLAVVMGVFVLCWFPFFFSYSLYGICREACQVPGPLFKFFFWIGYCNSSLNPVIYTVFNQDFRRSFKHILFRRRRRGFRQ
# Sequence of Voltage-gated potassium channel subunit beta-2 (Rattus norvegicus) (P62483 whole entry, looked up): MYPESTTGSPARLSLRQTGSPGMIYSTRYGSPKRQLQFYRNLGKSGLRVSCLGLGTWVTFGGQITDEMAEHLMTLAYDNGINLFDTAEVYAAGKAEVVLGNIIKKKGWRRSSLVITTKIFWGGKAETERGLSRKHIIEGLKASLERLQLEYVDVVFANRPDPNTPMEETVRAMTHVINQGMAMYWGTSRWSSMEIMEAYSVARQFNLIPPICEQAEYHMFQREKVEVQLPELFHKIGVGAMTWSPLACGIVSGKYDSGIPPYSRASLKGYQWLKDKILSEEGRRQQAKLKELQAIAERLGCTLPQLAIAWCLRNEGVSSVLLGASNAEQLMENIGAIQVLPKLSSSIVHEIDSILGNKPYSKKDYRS
Structure (SMILES),cell count [1],inhibition [1],inhibition of aggregation [2],nuclei count [2] [%],inhibition [3],nuclei count [3] [%],fluorescence slope [4],NADPH fluorescence slope [5],slope [6],inhibition [7],inhibition [8]
Cc1cccc(NC2SC(=O)N(c3ccccc3)C2=O)c1 (centres undefined),152,-14.3% (inactive),11.5% (inactive),92.8,26.4% (inactive),80.9,-0.377 (inactive),5.7e-06 (inactive),0.00476 (inactive),-2.7% (inactive),-12.1% (inactive)
COc1ccc(OC)c(NC(=O)CS(=O)(=O)Cc2nc(-c3ccccc3C)oc2C)c1,676,1.1% (inactive),-17.4% (inactive),97.7,-17.6% (inactive),110,-0.587 (inactive),-1.4e-06 (inactive),0.00717 (inactive),7.59% (inactive),31.4% (inactive)
COc1ccc2[nH]c(=O)c(CN(CC3CCCO3)C(=O)Nc3ccc(F)cc3)cc2c1 (centres undefined),621,3% (inactive),12.1% (inactive),95.3,-38.1% (inactive),114,-0.512 (inactive),7.8e-06 (inactive),0.00737 (inactive),-18.3% (inactive),-13.3% (inactive)
COCCCN(C(C)=O)c1nc(-c2ccccc2)cs1,472,-6.3% (inactive),-6% (inactive),90.9,6% (inactive),114,-0.533 (inactive),-3.7e-05 (inactive),0.00569 (inactive),-31.3% (inactive),-75% (inactive)
COc1ccc(NC(=O)CN2CCN(CC(=O)Nc3cc(OC)cc(OC)c3)CC2)cc1,306,-3.6% (inactive),8% (inactive),89.1,4.7% (inactive),84.6,-0.442 (inactive),-0.000127 (inactive),0.00643 (inactive),13.3% (inactive),32.4% (inactive)
CCOC(=O)N1CCN(C(=O)c2ccc3c(=O)n(Cc4ccc(OC)cc4)c(=S)[nH]c3c2)CC1,475,-17% (inactive),45.2% (active),59.2,2.4% (inactive),88.2,-0.496 (inactive),-2.2e-05 (inactive),0.00659 (inactive),11.9% (inactive),10% (inactive)
COc1ccc(CCNC(=O)CSc2nncn2N)cc1OC,641,-3.2% (inactive),24.1% (inactive),81.6,-29.4% (inactive),122,-0.345 (inactive),-1.6e-05 (inactive),0.00364 (inactive),12.1% (inactive),21.1% (inactive)
CCOC(=O)c1c(NC(=O)c2nn(CC)cc2Br)c(C#N)cn1-c1ccccc1,467,0.6% (inactive),-9.2% (inactive),51.8,-36.5% (inactive),93.5,-0.407 (inactive),-2.9e-05 (inactive),0.00368 (inactive),0.0192% (inactive),-9.02% (inactive)
CCN(CC)S(=O)(=O)c1ccc(S(=O)(=O)N(Cc2ccccn2)Cc2ccco2)cc1,322,-0.8% (inactive),-9.2% (inactive),112,-68.2% (inactive),123,-0.608 (inactive),6.2e-06 (inactive),0.00512 (inactive),6.58% (inactive),18.5% (inactive)
CCn1c(SCC(=O)Nc2cc(NC(C)=O)ccc2OC)nnc1-c1ccccn1,630,6.5% (inactive),3.4% (inactive),89.9,51.6% (inactive),92.7,-0.541 (inactive),1.5e-05 (inactive),0.00559 (inactive),10.3% (inactive),8.37% (inactive)
Cc1cc(NC(=O)CSc2nc3c(c(=O)n2Cc2ccccc2)SC(C)C3)no1 (centres undefined),554,8% (inactive),-16.2% (inactive),77.3,15.8% (inactive),86.8,-0.417 (inactive),-6.8e-05 (inactive),0.00456 (inactive),-14.3% (inactive),-5.37% (inactive)
O=C(Nc1cnn(Cc2ccc(Cl)cc2Cl)c1)c1noc2c1CCCC2,510,-7.6% (inactive),33.3% (active),57.6,-22.8% (inactive),99.5,-0.569 (inactive),-2.6e-05 (inactive),0.00522 (inactive),-3.18% (inactive),-25.5% (inactive)
O=C(CN1CCCCCC1)OCCN=C1NS(=O)(=O)c2ccccc21,384,-1.9% (inactive),-3.1% (inactive),62.4,-187% (inactive),133,-0.599 (inactive),-6.1e-06 (inactive),0.00669 (inactive),9.82% (inactive),8.03% (inactive)
C/C(=C\c1ccco1)C1C(C#N)=C(N)OC2=C1C(=O)CC(C)(C)C2 (centres undefined),595,-9.1% (inactive),11.6% (inactive),96.3,-87.8% (inactive),106,-0.303 (inactive),-6.3e-05 (inactive),0.00426 (inactive),15.4% (inactive),18.7% (inactive)
CCOC(=O)c1cc2sc(C)cc2n1CC(=O)NCc1ccc(F)cc1,560,-19.6% (inactive),-31% (inactive),98.7,-35.8% (inactive),124,-0.382 (inactive),-4.5e-05 (inactive),0.00466 (inactive),6.92% (inactive),16.7% (inactive)
CCc1ccc(C=NC23CN4CN(CN(C4)C2)C3)s1,319,-14.4% (inactive),-5.7% (inactive),106,-41.8% (inactive),122,-0.438 (inactive),5.9e-05 (inactive),0.00606 (inactive),-1.05% (inactive),-0.158% (inactive)
N#Cc1c2n(c(=O)[nH]c1=O)CCCCC2,270,14.4% (inactive),18.2% (inactive),113,16.1% (inactive),110,-0.5 (inactive),-0.000252 (inactive),0.00665 (inactive),-7.37% (inactive),0.231% (inactive)
O=C(Nc1ccc2snnc2c1)N1CCSCC1,407,-3% (inactive),1.8% (inactive),97.6,12.4% (inactive),106,-0.371 (inactive),-1.5e-05 (inactive),0.00608 (inactive),-5.1% (inactive),3.28% (inactive)
COc1cc(NC(=O)C(C)Oc2ccccc2)c(C(=O)O)cc1OC (centres undefined),622,-1.5% (inactive),-0.9% (inactive),108,-23.7% (inactive),101,-0.606 (inactive),-2.5e-05 (inactive),0.00509 (inactive),19% (inactive),19.4% (inactive)
